# From PubChem BioAssay AID594 (National Center for Advancing Translational Sciences (NCATS), 2007)
# Out of some 59,000 compounds screened, about 30 (0.05%) were called active. No stated cut-off is given here; in the data, active means max dye-equivalent concentration above about 11 nM; inconclusive means between about 1.1 nM and that limit; inactive means weaker than that. Many of the other results were omitted from the sample, so actives are more common in it than they were.
# Assay: qHTS Assay for Spectroscopic Profiling in Rhodamine Spectral Region
# Details: Rhodamine-region fluorescence, 547/598 nm, Tris buffer; hits give high values
# Text: NIH Molecular Libraries Screening Centers Network [MLSCN] NIH Chemical Genomics Center [NCGC] […] Occasionally, the artifactual effect may originate from the compound#s own spectral or other biophysical properties which generally tend to track its assay concentration. Pre-screening/profiling the library with respect to the compounds# spectral properties should help one exclude false positives early on. While the most informative fluorescent profiling data set is obtained by performing a full excitation and emission scan of each well by using a monochromator-based plate reader, such an approach is practical only on a very limited scale as scanning each well requires long time. An alternative approach, applied here, is to perform plate reader scans using selected excitation and emission wavelength pairs to generate a multidimensional relational database that correlates compound concentration and the respective relative fluorescence intensity at a given wavelength set. A standard curve of rhodamine present on each plate as six-point concentration series, was used to compute a normalized fluorescence response, termed dye-equivalent concentration, for each compound at each concentration.
# NCGC Assay Protocol Summary: Buffer: 100 mM Tris buffer, pH 8.0 Dye standard plate: The wells in columns 1 through 4 of a Kalypsys polypropylene 1536-well compound plate were filled with standard solutions of fluorophore corresponding to the spectral region of interest. Solutions of rhodamine were placed in the following wells: E1, F1: 3 mM, E2, F2: 300 uM, E3, F3: 30 uM, E4, F4: zero (DMSO), G1, H1: 3 uM, G2, H2: […], G3, H3: 300 nM, G4, H4: zero (DMSO). Assay Steps: Six uL of buffer were dispensed to 1536-well Greiner black plates. Compounds and dye standards (23 nL) were transferred via Kalypsys PinTool. The plates were incubated for 15 min at room temperature, and then read on ViewLux (Perkin-Elmer) High-throughput CCD imager using 547 nm and 598 nm excitation and emission filter set. Keywords: NIH Roadmap, MLSCN, MLI, MLSMR, qHTS, NCGC, Rhodamine , Fluorescent Profiling.
row,SMILES,max dye-equivalent concentration
1,CCOc1ccc(-c2cn(S(=O)(=O)c3cccc4nsnc34)nc2N)cc1,inactive
2,Brc1ccc(Nc2c3c(nc4ncnn24)CCC3)cc1,inactive
3,COc1ccc2c(c1)CCc1c(C(=O)N3CCc4ccccc4C3)noc1-2,inactive
4,COC(=O)NC1(C(F)(F)F)NC(=O)N(C2CCCCC2)C1=O (stereo not given),inactive
5,Cc1nc2ccc(S(=O)(=O)NCC(=O)NCCN3CCCCC3C)cc2s1 (stereo not given),inactive
6,COc1ccc2[nH]c3c(=O)n(Cc4ccco4)cnc3c2c1,inactive
7,CN(C)CCCNc1c2c(c(C#N)c3nc4ccccc4n13)CCC2,inactive
8,Nc1nonc1-c1noc(-c2ccc(Br)o2)n1,inactive
9,Cc1cccc(OCc2nnc(SCc3nc4cc(C(F)(F)F)ccc4c(=O)[nH]3)o2)c1,inactive
10,Cc1ccc(C(=O)Nc2ccccc2C(=O)NC2CCCCC2)cc1S(=O)(=O)N1CCOCC1,inactive
11,CC1CCCC(NC(=O)CN2CCN(Cc3ccc(Cl)cc3)C2=O)C1C (stereo not given),inactive
12,CCOC(=O)CSc1nc2c(sc(=S)n2CCc2ccccc2)c(=O)n1Cc1ccco1,inactive
13,O=S(=O)(NCc1cccnc1)c1ccc(Br)s1,inactive
14,COc1ccc(CCNC(=O)c2cc3sccc3n2C)cc1OC,inactive
15,O=C(Nc1ccccc1)Nc1ccccc1C(=O)NCc1ccco1,inactive
16,CCOC(=O)c1sc(NC(=O)CSc2nnc(-c3ccco3)o2)c(C(=O)OCC)c1C,inactive
17,Clc1ccc(Nc2nc(-c3cccs3)cs2)nc1,inactive
18,CS(=O)(=O)N1CCC2(CC1)CN(c1ccncc1)C2,inactive
19,CCn1c(-c2cc(OC)ccc2OC)csc1=Nc1c(C)n(C)n(-c2ccccc2)c1=O,inactive
20,CCOc1ccccc1/C=c1\sc2nc(-c3ccco3)nn2c1=O,inactive
21,COc1cc(C2C(C(=O)c3sc(C)nc3C)=C(O)C(=O)N2CCN(C)C)cc(OC)c1OC (stereo not given),inactive
22,Cc1ccc(C)c(NC(=O)C2CCCN2C(=O)OC(C)(C)C)c1 (stereo not given),inactive
23,CC(=O)c1cccc(NC(=O)N2CCCC2C(=O)NCCC(C)C)c1 (stereo not given),inactive
24,O=C(CN1CCN(c2ccccn2)CC1)NCc1cccs1,inactive

row,SMILES,max dye-equivalent concentration
1,CCc1cccc2c3c([nH]c12)C(CC)(CC(=O)O)OCC3 (stereo not given),inactive
2,Cn1c(=O)c2c(ncn2CC(=O)N2CCN(c3ccccc3)CC2)n(C)c1=O,inactive
3,CCOC(=O)c1c(C)c(C(=O)NCCc2ccc(S(N)(=O)=O)cc2)c(C)n1CC,inactive
4,Cc1noc(C)c1-c1cc(NCc2cccnc2)ncn1,inactive
5,CCOP1(=O)C=C(C(C)(C)C)OC1c1ccc(F)cc1 (stereo not given),inactive
6,O=C(NCc1ccco1)c1sc2cccc(F)c2c1Cl,inactive
7,OCCCNC(c1ccccc1)c1ccc(O)cc1 (stereo not given),inactive
8,CCN(CC)CCNC(=O)C1c2ccccc2C(=O)N(C)C1c1cn(C)c2ccccc12 (stereo not given),inactive
9,CCN(CCCNC(=O)C1CCN(S(=O)(=O)c2cnc[nH]2)CC1)c1ccccc1,inactive
10,O=C(O)[C@@H]1CCCN1c1ncnc2sc3c(c12)CCC3,inactive
11,CCOC(=O)C1CCCN(Cc2nc(N)nc(Nc3ccc(C)cc3)n2)C1 (stereo not given),inactive
12,CCOC(=O)c1sc(=S)n2c1[nH]c(=O)c1ccc(C(=O)OC)cc12,inactive
13,Cc1ccc(NC(=O)Cn2nc(C)c3ccccc3c2=O)c(C)c1,inactive
14,O=C(O)c1c(Br)c(Br)c(Br)c(Br)c1C1c2ccc(O)cc2Oc2cc(O)ccc21,11 nM (active)
15,CCOC(=O)c1cc2cc(C)ccc2[nH]1,inactive
16,CC(C)C(=O)N1CCN(CCN=CC2=C(O)CC(c3ccco3)CC2=O)CC1 (stereo not given),inactive
17,Nc1nc(N)c2[nH]c(CNc3ccc(C(=O)O)cc3)nc2n1,inactive
18,CC1C=CCC2C(=O)N(c3cccc(C(=O)N4CCCCCC4)c3)C(=O)C12 (stereo not given),inactive
19,c1ccc2c(CNn3cnnc3)cccc2c1,inactive
20,COc1ccc(N=Cc2c(O)[nH]c3ccccc23)cc1OC,inactive
21,Cc1nc2cc(-c3ccc(F)cc3)nn2c(N2CCOCC2)c1C,inactive
22,O=C(O)[C@@H](O)Cc1ccccn1,inactive
23,O=c1[nH]c(-c2cccs2)nc2ccccc12,inactive
24,COc1ccc2c(c1)CCc1c(C(=O)N3CCCC3)noc1-2,inactive

row,SMILES,max dye-equivalent concentration
1,CC(=O)O[C@]1(C(C)=O)CC[C@@H]2[C@@H]3C=C(C)C4=CC(=O)CC[C@@]4(C)[C@H]3CC[C@]21C,inactive
2,O=C(OCC(O)C(O)COC(=O)c1ccccc1)c1ccccc1 (stereo not given),inactive
3,Cc1cc(Cl)ccc1OCC(=O)Oc1c(Cl)c(Cl)c(Cl)c(Cl)c1Cl,inactive
4,O=C(Nc1ccc2c(c1)OCCO2)C1CCCN(c2ncccn2)C1 (stereo not given),inactive
5,CC(=O)NC(Cc1ccc(F)cc1)C(=O)O (stereo not given),inactive
6,O=C(Nc1ccc(NC(=O)c2cccs2)cn1)c1ccco1,inactive
7,OCc1n[nH]c(CO)n1,inactive
8,COCCn1c(=O)c(-c2cccs2)nc2cncnc21,inactive
9,O=C(CCn1c(=O)oc2ccccc21)Nc1ccon1,inactive
10,CCOc1ccc(CN(Cc2ccco2)C(c2cccs2)c2nnnn2C(C)(C)C)cc1 (stereo not given),inactive
11,COc1ccc(S(=O)(=O)NC2(C(F)(F)F)N=C3SCCN3C2=O)cc1 (stereo not given),inactive
12,O=C(c1csnn1)N1CCC[C@@]2(CCN(c3cccc(-c4ccccc4)c3)C2)C1,inactive
13,Cc1cc(N2CCCC2=O)cc(C)c1S(N)(=O)=O,inactive
14,C[C@]1(O)CC[C@H]2[C@H]3CC=C4N5CCN=C5CC[C@@]4(C)[C@H]3CC[C@@]21C,inactive
15,O=C(NCc1ccccc1)C1C(=O)N(Cc2ccccc2)C(=O)C1C1(O)CCCC1 (stereo not given),inactive
16,CCC(C)(C)n1nnnc1C(c1cccs1)N1CCN(c2nc3ccccc3s2)CC1 (stereo not given),inactive
17,CCc1ccccc1NC(=O)CSc1nnc([C@@H](NC(=O)OC(C)(C)C)C(C)C)o1,inactive
18,Cc1ccc(C)c(S(=O)(=O)N2CC(=O)Nc3ccccc32)c1,inactive
19,CCOC(=O)COc1ccc(Cl)cc1C1NC(=O)NC(C)=C1C(C)=O (stereo not given),inactive
20,CC(C)OC(=O)C(C#N)c1nc2ccccc2nc1N1CCN(Cc2ccccc2)CC1 (stereo not given),inactive
21,Nc1nnnn1/N=C/c1cccs1,inactive
22,O=C(CSc1nc2cc3c(cc2c(=O)n1CCC1=CCCCC1)OCO3)NCc1ccco1,inactive
